# According to PubChem BioAssay (NCATS):
# “And” between values parts separate entries of the source, which are not always exact repeats. Identical values can stand only once. Records with an inconclusive call do not appear. Entries that show only a call come without a potency. Unmarked numbers belong to inactive results. The source made the active and inactive calls. Unless noted, calls come from the whole dose curve; as a rule, active = well fitted inhibition curve with a large enough effect; inconclusive = small, poorly fitted or top-dose-only effect; inactive = flat fitted curve, though single readings scatter.
# Biological target: Retinoic acid receptor RXR-alpha (Homo sapiens) (UniProt P19793)
# Sequence (P19793 whole entry, looked up): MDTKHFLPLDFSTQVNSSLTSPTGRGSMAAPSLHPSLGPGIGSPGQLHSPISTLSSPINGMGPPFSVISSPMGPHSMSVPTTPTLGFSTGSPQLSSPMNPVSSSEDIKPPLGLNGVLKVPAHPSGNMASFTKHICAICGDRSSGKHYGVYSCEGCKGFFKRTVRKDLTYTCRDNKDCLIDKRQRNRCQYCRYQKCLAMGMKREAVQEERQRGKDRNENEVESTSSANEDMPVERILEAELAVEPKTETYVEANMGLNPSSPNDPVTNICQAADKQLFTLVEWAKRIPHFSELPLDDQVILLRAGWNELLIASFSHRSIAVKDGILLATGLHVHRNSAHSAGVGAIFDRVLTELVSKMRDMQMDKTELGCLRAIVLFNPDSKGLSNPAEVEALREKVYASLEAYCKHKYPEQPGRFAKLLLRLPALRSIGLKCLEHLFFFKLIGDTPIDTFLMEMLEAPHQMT
# Assay: qHTS assay for small molecule antagonists of retinoid X receptor alpha signaling (AID 588546; active = well fitted inhibition curve with a large enough effect in the signal ratio, with a control signal flat, not every such curve was filed as active; the % refers to the signal ratio;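 for max response: cells stimulated with 9-cis-retinoic acid as agonist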)
# Details: HEK293T RXRa-UAS-bla, beta-lactamase ratio, antagonist mode
# How it was run: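 Beta-lactamase reporter inhibition, read as CCF4 fluorescence ratio (ex 405, em 460/530 nm) after 2 h at RT. HEK293T UAS-bla cells, 2500/well, were stimulated with 9-cis-RA at 500 or 100 nM final alongside test compound for 18 h at 37 C.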
# Potency is the fitted concentration of half-maximal effect.
Structure (SMILES),max response,Potency
O=CCCCC=O,27.6%,
Nc1ccn([C@H]2CS[C@@H](CO)O2)c(=O)n1,12.8%,
CC(C)(C)NC(=O)[C@@H]1C[C@@H]2CCCC[C@@H]2CN1C[C@@H](O)[C@H](Cc1ccccc1)NC(=O)[C@H](CC(N)=O)NC(=O)c1ccc2ccccc2n1,,22.4 µM (active)
O=C(O)CCC(=O)C(=O)O,8.74%,
O=S(=O)(O)O,-0.45% and -13.7%,
CC(O)CO (stereo unspecified),9.68% and 0.556%,
CCCCC/C=C\C/C=C\CCCCCCCC(=O)O,12.5%,
CCCCCCCC/C=C\CCCCCCCC(=O)O,31.8% and 3.81%,
CC1=CCC(C(C)(C)O)CC1 (stereo unspecified),-18.6%,
CC1=C2[C@@H]([C@H](C)CC[C@H]2/C=C(\C)C(=O)O)[C@H](O)C1,-2.22%,
O=C(O)CN(CCN(CC(=O)O)CC(=O)O)CC(=O)O,-4.8% and -20.2%,
C[C@H]1C[C@H]2[C@@H]3CCC4=CC(=O)C=C[C@]4(C)[C@@]3(F)[C@@H](O)C[C@]2(C)[C@@]1(O)C(=O)CO,-12.7%,
Cc1ccccc1,-5.8% and 14.2%,
CC(C)=O,3.03%,
CC1(C)C(C=C(Cl)Cl)C1C(=O)OCc1cccc(Oc2ccccc2)c1 (stereo unspecified),-8.16% [middle of 4 runs],
CC1=C(/C=C/C(C)=C/C=C/C(C)=C/CO)C(C)(C)CCC1,-17.7% and -18.6%,
CCCCCCCC(=O)O,18.1% and 2.05%,
IC(I)I,21.1% and -13.8%,

# Biological target: Voltage-gated inwardly rectifying potassium channel KCNH2 (Homo sapiens) (UniProt Q12809)
# Sequence (Q12809 whole entry, looked up): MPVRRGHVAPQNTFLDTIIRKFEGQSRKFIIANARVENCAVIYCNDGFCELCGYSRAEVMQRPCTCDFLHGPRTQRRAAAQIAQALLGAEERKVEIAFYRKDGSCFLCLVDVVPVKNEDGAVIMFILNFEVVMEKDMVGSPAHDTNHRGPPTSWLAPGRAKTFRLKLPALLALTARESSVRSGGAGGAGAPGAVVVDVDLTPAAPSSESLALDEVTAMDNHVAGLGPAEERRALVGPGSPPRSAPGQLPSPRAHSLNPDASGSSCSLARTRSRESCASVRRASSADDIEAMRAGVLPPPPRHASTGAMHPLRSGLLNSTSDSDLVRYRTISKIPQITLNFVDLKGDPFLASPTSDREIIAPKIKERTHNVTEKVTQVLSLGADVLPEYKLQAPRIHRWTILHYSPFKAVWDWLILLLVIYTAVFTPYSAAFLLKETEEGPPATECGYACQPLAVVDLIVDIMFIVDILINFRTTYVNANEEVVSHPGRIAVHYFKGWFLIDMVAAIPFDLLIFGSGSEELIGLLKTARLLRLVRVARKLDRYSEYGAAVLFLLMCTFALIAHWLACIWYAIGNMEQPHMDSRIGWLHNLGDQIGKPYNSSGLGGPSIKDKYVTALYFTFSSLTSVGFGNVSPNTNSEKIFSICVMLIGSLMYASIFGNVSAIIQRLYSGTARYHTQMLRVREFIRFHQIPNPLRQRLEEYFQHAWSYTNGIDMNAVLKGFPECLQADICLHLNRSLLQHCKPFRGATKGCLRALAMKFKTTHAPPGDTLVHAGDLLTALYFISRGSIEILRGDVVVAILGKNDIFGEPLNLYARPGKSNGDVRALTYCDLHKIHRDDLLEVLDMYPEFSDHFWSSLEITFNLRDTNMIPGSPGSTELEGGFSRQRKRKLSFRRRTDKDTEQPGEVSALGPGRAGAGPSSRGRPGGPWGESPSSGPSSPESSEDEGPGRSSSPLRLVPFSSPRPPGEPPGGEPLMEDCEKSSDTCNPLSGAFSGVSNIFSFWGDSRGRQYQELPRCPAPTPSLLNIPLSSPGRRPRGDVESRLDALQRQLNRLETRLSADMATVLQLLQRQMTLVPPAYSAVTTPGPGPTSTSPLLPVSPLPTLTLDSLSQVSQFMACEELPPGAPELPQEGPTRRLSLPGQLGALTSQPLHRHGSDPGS
# Assay: qHTS Assay for Small Molecule Inhibitors of the Human hERG Channel Activity (AID 588834);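 note: lower thallium flux fluorescence means stronger hERG block; nearly all actives have a fitted effect of over 50% in size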
# Details: U2OS BacMam hERG, FluxOR thallium flux fluorescence; series mostly up to 46.1 µM
# How it was run: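 hERG-BacMam U2OS, 2000 cells/well; 0.7X FluxOR loading 1 hr RT dark; cpd ~10 min 37 °C; stim buffer; FDSS fluorescence 2 min @ 1 s; AC50 Hill fit.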
row,Structure (SMILES),Potency
1,C/C1=C2N=C(/C=C3N=C(/C(C)=C4\[N-][C@@](C)([C@@H]5N=C1[C@](C)(CCC(=O)NCC(C)OP(=O)(O)O[C@H]1[C@@H](O)[C@@H](n6cnc7cc(C)c(C)cc76)O[C@@H]1CO)[C@H]5CC(N)=O)[C@@](C)(CC(N)=O)[C@@H]4CCC(N)=O)[C@@](C)(CC(N)=O)[C@@H]\3CCC(N)=O)C(C)(C)[C@@H]/2CCC(N)=O.CC(=O)O.[Co] (stereo partly specified),inactive
2,O=CCCCC=O,inactive
3,Nc1ccn([C@H]2CS[C@@H](CO)O2)c(=O)n1,inactive
4,COc1ccc(C[C@H](N)C(=O)N[C@H]2[C@@H](O)[C@H](n3cnc4c(N(C)C)ncnc43)O[C@@H]2CO)cc1,inactive
5,CC(C)(C)NC(=O)[C@@H]1C[C@@H]2CCCC[C@@H]2CN1C[C@@H](O)[C@H](Cc1ccccc1)NC(=O)[C@H](CC(N)=O)NC(=O)c1ccc2ccccc2n1,35.5 µM (active)
6,CCOc1ccc2c(c1)C(C)=CC(C)(C)N2,inactive
7,O=C(O)CCC(=O)C(=O)O,inactive
8,CC[N+](CC)(CC)CCC(O)(c1ccccc1)C1CCCCC1 (stereo unspecified),inactive
9,O=S(=O)(O)O,inactive
10,CC(O)CO (stereo unspecified),inactive
11,CC[C@@H](C(=O)O)[C@@H]1O[C@@H]([C@@H](C)[C@H](O)[C@H](C)C(=O)[C@H](CC)[C@H]2O[C@]3(C=C[C@@H](O)[C@]4(CC[C@@](C)([C@H]5CC[C@](O)(CC)[C@H](C)O5)O4)O3)[C@H](C)C[C@@H]2C)[C@@H](C)C[C@@H]1C,inactive
12,CCCCC/C=C\C/C=C\CCCCCCCC(=O)O,inactive
13,CCOC(C)=O,inactive
14,CCCCCCCC/C=C\CCCCCCCC(=O)O,inactive
15,CO[C@@H]1[C@@H](O[C@@H]2O[C@H](C)[C@@H](O[C@H]3C[C@@](C)(O)[C@@H](O)[C@H](C)O3)[C@H](N(C)C)[C@H]2O)[C@@H](CC=O)C[C@@H](C)[C@@H](O[C@@H]2CC[C@H](N(C)C)[C@@H](C)O2)/C=C/C=C/C[C@@H](C)OC(=O)C[C@H]1O,inactive
16,CC1=CCC(C(C)(C)O)CC1 (stereo unspecified),inactive
17,CN=C(NC#N)Nc1ccc(C2=NNC(=O)C[C@@H]2C)cc1,inactive

row,Structure (SMILES),Potency
1,CO[C@H]1C=CO[C@@]2(C)Oc3c(C)c(O)c4c(O)c(c5c(nc6cc(C)ccn65)c4c3C2=O)NC(=O)/C(C)=C\C=C[C@H](C)[C@H](O)[C@@H](C)[C@@H](O)[C@@H](C)[C@H](OC(C)=O)[C@@H]1C,inactive
2,CC1=C2[C@@H]([C@H](C)CC[C@H]2/C=C(\C)C(=O)O)[C@H](O)C1,inactive
3,CC(=O)O[C@]1(C(C)=O)CC[C@H]2[C@@H]3CCC4=CC(=O)CC[C@]4(C)[C@@]3(F)[C@@H](O)C[C@@]21C,inactive
4,CO[C@H]1C=CO[C@@]2(C)Oc3c(C)c(O)c4c(O)c(c5c(c4c3C2=O)=NC2(CCN(CC(C)C)CC2)N=5)NC(=O)/C(C)=C\C=C/[C@H](C)[C@H](O)[C@@H](C)[C@@H](O)[C@@H](C)[C@H](OC(C)=O)[C@@H]1C,inactive
5,CC(C)C(=O)OCC(=O)[C@@]12O[C@H](C3CCCCC3)O[C@@H]1C[C@H]1[C@@H]3CCC4=CC(=O)C=C[C@]4(C)[C@H]3[C@@H](O)C[C@@]12C,3.98 µM (active)
6,C[C@H]1C[C@H]2[C@@H]3CCC4=CC(=O)C=C[C@]4(C)[C@@]3(F)[C@@H](O)C[C@]2(C)[C@@]1(O)C(=O)CO,inactive
7,C[C@@H]1[C@H](O)[C@@H](C)/C=C/C=C\C=C\C=C\C=C\C=C\C=C\[C@H](O[C@@H]2O[C@H](C)[C@@H](O)[C@H](N)[C@@H]2O)C[C@@H]2O[C@](O)(C[C@@H](O)C[C@@H](O)[C@H](O)CC[C@@H](O)C[C@@H](O)CC(=O)O[C@H]1C)C[C@H](O)[C@H]2C(=O)O (stereo in doubt),inactive
8,Cc1ccccc1,inactive
9,CC(C)=O,inactive
10,CCCCC(=O)N(Cc1ccc(-c2ccccc2-c2nn[nH]n2)cc1)[C@@H](C(=O)O)C(C)C,inactive
11,OCC(S)CS (stereo unspecified),inactive
12,CC1(C)C(C=C(Cl)Cl)C1C(=O)OCc1cccc(Oc2ccccc2)c1 (stereo unspecified),inactive
13,C[C@]12C=CC(=O)N[C@@H]1CC[C@@H]1[C@@H]2CC[C@]2(C)[C@@H](C(=O)Nc3cc(C(F)(F)F)ccc3C(F)(F)F)CC[C@@H]12,2.51 µM (active)
14,CC1(C)O[C@@H]2C[C@H]3[C@@H]4CCC5=CC(=O)C=C[C@]5(C)[C@H]4[C@@H](O)C[C@]3(C)[C@]2(C(=O)CO)O1,inactive
15,CCCCCCCC(=O)O,inactive
16,IC(I)I,inactive
